Assay results reported in article PMC4552634, “A New Set of Chemical Starting Points with Plasmodium falciparum Transmission-Blocking Potential for Antimalarial Drug Discovery” (PLoS ONE, 2015).
Screen size: about 13,000 compounds; about 3,200 (25%) showed an effect of 50% or more. The list shows a part of the results.

What follows are compounds tested on P. falciparum stage V gametocytes. Settings: 48 h, 5 µM; inhibitor.
Set-up: BacTiter-Glo ATP luminescence viability of purified stage V gametocytes in 384-well plates, per cent inhibition versus DMSO
For `CCNc1cc(C(=O)N[C@@H](Cc2ccccc2)[C@H](O)CN[C@@H](C)c2ccccc2)cc(N2CCCC2=O)c1` [TCMDC-138823], the “% Inhibition” value was 8.317%. In the case of `COc1ccc(Cn2c(=O)[nH]c3cc(C(=O)NC4CCN(Cc5ccccc5)CC4)ccc3c2=O)cc1` [TCMDC-123588], the “% Inhibition” value is reported as -15.29%. For `COc1ccc(-c2cnc(N)c(-c3ccc(O)c(OC)c3)c2)cn1` [TCMDC-133350], the “% Inhibition” value was 11.39%. For `O=C(NC1CCCCC1)N(Cc1cccc(-c2ccc(CNCc3ccc4c(c3)OCO4)cc2)c1)C1CCN(Cc2ccccc2)CC1` [TCMDC-140632], the “% Inhibition” value was 106.9%. With `OC(CNCc1ccco1)Cn1c2ccc(Br)cc2c2cc(Br)ccc21` (stereo not drawn) [TCMDC-124071] the “% Inhibition” value was 6.388%. `CCN(CC)C(=NC(=N)NCc1ccc(Cl)cc1)NCCCCCCNC(=NC(=N)NCc1ccc(Cl)cc1)N(CC)CC` [TCMDC-131817] was tested, and the “% Inhibition” value was 120%. With `CC(C)C(NC(=O)c1c(F)cccc1F)C(=O)Nc1ccc(Cc2nc3ccccc3s2)cc1` (stereo not drawn) [TCMDC-125462] the “% Inhibition” value was -3.098%. In the case of `COc1ccc(CNCc2ccccc2)cc1-c1ccc(S(=O)(=O)NCCN2CCCC2)s1` [TCMDC-132257], the “% Inhibition” value is reported as 102.1%. For `Cc1ccc(NC(=O)c2cnc(N3CCN(c4ccncc4)CC3)c(Cl)c2)cc1` [TCMDC-134603], the “% Inhibition” value was 7.543%. `CCOc1c(Br)cc(Br)cc1CNCCCCNc1nc2ccccc2[nH]1` [TCMDC-139968] was tested, and the “% Inhibition” value was 0.6072%. With `COCC(=O)N(Cc1ccccc1-c1ccc(CNCCc2ccccc2)cc1)C1CCN(Cc2ccccc2)CC1` [TCMDC-140534] the “% Inhibition” value was 105.6%. In the case of `CCc1ccc2c(c1O)CCN(C)C2Cc1ccccc1Cl` (stereo not drawn) [TCMDC-137165], the “% Inhibition” value is reported as 18.04%. In the case of `O=C(CCN(Cc1ccco1)c1nc(-c2ccc(F)cc2)nc2ccccc12)NC1CC1` [TCMDC-124785], the “% Inhibition” value is reported as -4.08%. In the case of `COc1ccc2nccc([C@@H](O)CN3CCC(NCc4cc5ccc(C#N)cc5[nH]4)CC3)c2c1` [TCMDC-140696], the “% Inhibition” value is reported as 8.806%. `FC(F)(F)c1cc(CNCCCNc2nc3ccncc3[nH]2)ccc1Cl` [TCMDC-140508] was tested, and the “% Inhibition” value was -5.854%. For `O=C(/C=C/c1ccc(C(F)(F)F)cc1)NCCCCCN1CCCN(C(=O)Nc2cccc(Cl)c2)CC1` [TCMDC-136108], the “% Inhibition” value was -11.12%. In the case of `CCC1(CC)N=C(N)N=C(N)C1c1ccc(Cl)c(Cl)c1` (stereo not drawn) [TCMDC-137597], the “% Inhibition” value is reported as 8.83%. For `CCN(CC)C(=NC(=N)NCCCCCCNC(=N)N=C(Nc1ccc(Cl)cc1)N(CC)CC)Nc1ccc(Cl)cc1` [TCMDC-131807], the “% Inhibition” value was 113%. With `S=C(Nc1ccc(Cl)cc1)Nc1ccc(Nc2ccccc2)cc1` [TCMDC-123954] the “% Inhibition” value was -65.82%. With `Oc1ccc(CCCNc2nc(NCc3ccccc3-c3ccccc3)nc(N3CCNCC3)n2)cc1` [TCMDC-133391] the “% Inhibition” value was 23.94%. In the case of `Cc1cc(=O)[nH]c(-n2nc(C)cc2NC(=O)C(c2ccccc2)c2ccccc2)n1` [TCMDC-124945], the “% Inhibition” value is reported as 2.872%. For `N=C(N)Nc1nc(-c2ccc(NC(=O)Nc3cccc(-c4csc(NC(=N)N)n4)c3)cc2)cs1` [TCMDC-139559], the “% Inhibition” value was 111.8%. With `Cc1cc(N[C@@H](CC(C)C)C(=O)Nc2ccccc2)nc(NCCc2ccc(F)cc2)n1` [TCMDC-134797] the “% Inhibition” value was 10.71%. For `CN1C2CCC1c1cc(NC(=O)c3cc(-c4ccc(Cl)cc4)cs3)ccc12` (stereo not drawn) [TCMDC-134192], the “% Inhibition” value was -60.68%. `Cc1cccc2[nH]c(-c3ccc(-c4ccc(NC(=O)Nc5ccc(Cl)cc5)cc4)cc3)nc12` [TCMDC-133184] was tested, and the “% Inhibition” value was -26.89%. For `O=C(Nc1ccc(C(F)(F)F)cc1)NC1CCN(CCCCCNC(=O)C2CC2c2ccc(Cl)c(Cl)c2)CC1` (stereo not drawn) [TCMDC-136256], the “% Inhibition” value was 4.226%. In the case of `COc1ccc(C=NNc2nc3ccccc3[nH]2)cc1O` [TCMDC-124104], the “% Inhibition” value is reported as -79.21%. `CC(=O)Nc1ccc(OCCCN(Cc2ccccc2C(F)(F)F)c2ccc(C(F)(F)F)c(C#N)c2)c(Cl)c1` [TCMDC-132785] was tested, and the “% Inhibition” value was 61.05%. With `OC(c1cccc2ccccc12)C1CN(CCc2ccccc2)CCC1(O)c1ccccc1` (stereo not drawn) [TCMDC-131998] the “% Inhibition” value was 42.45%. With `Cc1cccc(Cn2nc(-c3ccccc3)c(N3CCCCC3)cc2=O)c1` [TCMDC-125526] the “% Inhibition” value was -20.8%. In the case of `CCCC(CNCc1cccc(I)c1)CNc1cc(=O)c2ccccc2[nH]1` (stereo not drawn) [TCMDC-139433], the “% Inhibition” value is reported as 23.15%. With `O=C(O)C(F)(F)F.OCCN1CCN(Cc2cccc(-c3ccc(-c4nc5cc(C(F)(F)F)ccc5[nH]4)s3)c2)CC1` [TCMDC-133028] the “% Inhibition” value was 0.1652%. For `c1cnc2ccc(NCc3ccc(-c4ccc(CNC5CCCC5)cc4)cc3)cc2c1` [TCMDC-140727], the “% Inhibition” value was 45.47%. `N#Cc1ccccc1S(=O)(=O)N1CCCC(CNC(=O)[C@H](CC2CCCCC2)NC(=O)c2cc3ccccc3s2)C1` (stereo partly drawn) [TCMDC-136558] was tested, and the “% Inhibition” value was -3.694%. `COCCNCc1cccc(-c2ccc3c(Nc4ccc(Oc5ccccc5)cc4)ccnc3c2)c1` [TCMDC-138478] was tested, and the “% Inhibition” value was 82.82%. With `CC1CN(Cc2ccc(C#N)cc2)CCN1c1ccc(NC(=O)c2cccs2)cc1` (stereo not drawn) [TCMDC-134949] the “% Inhibition” value was -2.454%. In the case of `CC(C)c1ccc(-c2noc(SCC(=O)N3CCCCC3C)n2)cc1` (stereo not drawn) [TCMDC-124745], the “% Inhibition” value is reported as -11.89%. For `COc1ccc(-c2csc(C(=O)NC3CCC(N4CCC(c5ccccc5C)CC4)CC3)c2)cc1` (stereo not drawn) [TCMDC-134109], the “% Inhibition” value was 30.06%. With `COc1cc2nc(SCC(C)C)n(CCCn3ccnc3)c(=N)c2cc1OC` [TCMDC-125667] the “% Inhibition” value was 47.91%. `CN1CC=C(c2c[nH]c3ccc(C(=O)c4nccs4)cc23)CC1` [TCMDC-137277] was tested, and the “% Inhibition” value was 17.28%. With `CCc1cn2c3c(cc(C(=O)N[C@@H](Cc4cc(F)cc(F)c4)[C@H](O)CNC4CC4)cc13)N(C)S(=O)(=O)CC2` [TCMDC-135673] the “% Inhibition” value was 30.94%. In the case of `Cc1cccc(C)c1OC(=O)C(C)C(O)C1(Sc2ccccc2)CCN(C)CC1` (stereo not drawn) [TCMDC-132104], the “% Inhibition” value is reported as 17.64%. `CS(=O)(=O)c1ccc(CCNCc2ccc(-c3ccc(CN(C(=O)C4CC(=O)c5ccccc54)C4CCN(Cc5ccccc5)CC4)cc3)nc2)cc1` (stereo not drawn) [TCMDC-141605] was tested, and the “% Inhibition” value was 41.88%. In the case of `O=C(NCCN1CCC(c2ccncc2)CC1)c1cccc(Nc2nccc(Nc3ccc(Oc4ccccc4)cc3)n2)c1` [TCMDC-138607], the “% Inhibition” value is reported as -52.85%. In the case of `CC(CNC(=O)[C@H]1CNCCN1C(=O)CCCc1ccccc1)c1ccccc1` (stereo partly drawn) [TCMDC-141268], the “% Inhibition” value is reported as 55.69%.
